Screening results (PubChem BioAssay)
esBAF inh: Bmi1 luciferase reporter increase in mESCs, primary screen, esBAF inhibitor project, mouse ES cells, Bmi1 luciferase knock-in, single point; 24 h; 100% = twice the neutral-well signal; reporter increase, % at 12.5 µM; 2% of 350,000 active; AID 602393, 2012; in the data active = activation above about 40%; inconclusive = no clear call, values can overlap the other calls;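 also: a rise in the Bmi1 reporter signal indicates esBAF inhibition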
HSF1 activator: HSF-1 activators, primary screen, NIH3T3-HGL cells, MG132 stress, luminescence, single point. NIH3T3-HGL HSF-1 luciferase reporter, 8 h; 100% = twice DMSO control signal. activation, % at 9 µM. 1.7% of 300,000 active;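 active = mean replicate activation of at least 50% with a set share of replicates each reaching 50%; inconclusive = only one of those two conditions met; inactive = mean below 50% and too few replicates reaching it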
Wnt bcat act: Wnt/beta-catenin pathway activators, primary screen, cell-based, plate reader, single point; Wnt/beta-catenin reporter cell assay, activator; activation, % at 9.35 µM; 1.2% of 300,000 active; AID 743398, 2014; in the data active = activation above about 30%, passing the limit was not always enough; inconclusive = no clear call, values can overlap the other calls
MITF TRPM1 HTS: activators of MITF-driven TRPM1 promoter reporter, primary screen, cell-based, SK-MEL-5, luciferase, single point. SK-MEL-5 TRPM1-promoter luciferase, 24 h; % of positive control, neutral wells = 0. activation, % at 12.5 µM. 0.75% of 300,000 active. AID 588334, 2011;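 active = mean activation of at least 80% with every replicate also reaching 80%; inconclusive = mean reaches 80% but some replicate falls short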
HSF1 inh: HSF1 inhibitors in luciferase reporter cells, primary screen, cell-based, NIH3T3, luminescence; NIH3T3-HGL HSE-luciferase, MG132-induced, luminescence 8 h; hits give low values; activity change, negative = inhibition, % at 7.5 µM (by protocol); 0.77% of 300,000 active;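 active = more than half of replicate wells show activity change below -50%, luminescence cut by over half; inconclusive = some wells, but at most half, below -50%; inactive = no replicate well below -50%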;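 also: luciferase reports HSF-1 transcriptional activity via heat shock element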
Numbers stand for hits; - = inactive; ? = inconclusive; . = no result given. An excerpt weighted towards active compounds, which were near 3.8% of everything screened.

SMILES	esBAF inh	HSF1 activator	Wnt bcat act	MITF TRPM1 HTS	HSF1 inh
C[C@H]1CN([C@@H](C)CO)S(=O)(=O)c2ccc(C#Cc3cccnc3)cc2O[C@H]1CN(C)C(=O)Nc1ccc2c(c1)OCO2	-	.	.	.	.
CC(=O)c1cccc(NC(=O)c2cc(-c3cccs3)on2)c1	-	-	-	-	-
C/C=C/c1ccc2c(c1)O[C@H](CN(C)C(=O)C1CC1)[C@H](C)CN([C@H](C)CO)S2(=O)=O	-	.	.	.	.
O=C(Nc1ccccc1C(=O)OCC(=O)c1c[nH]c2ccccc12)c1ccco1	.	105	.	-	-
CC1CCCN(CCOc2ccc3ccccc3c2Br)C1 (stereo unspecified)	.	-	-	96	-
Cc1ccc(CNC(=O)CS(=O)(=O)Cc2nc(-c3ccccc3F)oc2C)cc1	-	57	-	.	-
CCCNC(=O)C[C@H]1C[C@@H]2c3cc(NC(=O)Nc4ccccc4F)ccc3O[C@@H]2[C@H](CO)O1	-	.	.	.	.
COc1ccccc1C(=O)Nc1nnc(SCC(=O)Nc2ccc3c(c2)oc2ccccc23)s1	.	?	49	-	-
COCCCNC(=O)CSc1ccsc1[N+](=O)[O-]	.	-	-	-	-
O=C(C[C@@H]1CC[C@@H](NC(=O)c2cnccn2)[C@@H](CO)O1)NCc1ccccc1F	-	.	.	.	.
C=CC[C@@H]1Cc2c(Br)ccc(Br)c2[C@@H](CC=C)N1	.	61	.	-	-
O=C(CNc1ccccc1)Nc1ccc(F)cc1	52	?	.	-	-
CCCSc1nc2cc(S(=O)(=O)N3CCOCC3)ccc2n1CC	.	-	-	-	-
Cc1cccc2sc(NC(=O)[C@H](C)N3C(=O)C4CC=CCC4C3=O)nc12 (stereo partly specified)	.	-	-	-	-56
COc1ccc(C(=O)c2oc3ccccc3c2N)cc1	-	-	.	-	-
CCNC(=S)N(Cc1ccco1)Cc1cc2cc(OCC)ccc2[nH]c1=O	.	71	-	-	-
CCC(=O)Nc1ccc2oc(-c3ccccc3Br)nc2c1	58.7	-	.	130.2	-
O=C(C[C@H]1CC[C@@H]2[C@H](COC[C@H](O)CN2C(=O)c2ccccc2F)O1)N1CCOCC1	-	.	.	.	.
O=[N+]([O-])c1ccccc1N=NNc1ccccc1	113.3	.	-	-	.
Cc1ccc(S(=O)(=O)Nc2ccc3c(c2)CC(=O)N([C@H](C)CO)C[C@@H](C)[C@H](CN(C)C(=O)NC(C)C)O3)cc1	-	.	.	.	.
COc1cccc(NC(=O)N(C)C[C@H]2Oc3cc(C#Cc4ccc(F)cc4)ccc3S(=O)(=O)N([C@H](C)CO)C[C@@H]2C)c1	-	.	.	.	.
COc1cccc(NC(=O)Nc2cccc(C(=O)O)c2)c1	-	-	-	-	-
COc1ccc(/C=C(\NC(=O)c2ccc(OC)cc2)C(=O)Nc2cccc(C(=O)O)c2)cc1	46.1	-	-	-	-
O=C(O)c1ccc(-c2cccc([N+](=O)[O-])c2)o1	.	-	-	-	-
CCN(CC)CCCNC(=O)CCC(=O)Nc1ccc2nc(N3CCCCC3)cc(C)c2c1	-	-	-	-	-
SMILES	esBAF inh	HSF1 activator	Wnt bcat act	MITF TRPM1 HTS	HSF1 inh
CO[C@@H]1CN(C)C(=O)c2ccc(NC(=O)c3ccc4c(c3)OCO4)cc2OC[C@H](C)NC[C@@H]1C	-	.	.	.	.
COc1ccc(NC(=O)Nc2ccc3c(c2)C(=O)N([C@H](C)CO)C[C@@H](C)[C@@H](CN(C)S(=O)(=O)c2ccccc2)O3)cc1	-	.	.	.	.
COC(=O)C(C)N1C(=O)S/C(=C\c2ccc(-c3ccc(C(=O)O)cc3C)o2)C1=O (stereo unspecified)	71	-	-	-	-
Cc1cc(NC(=O)Cn2ccc([N+](=O)[O-])n2)no1	.	-	-	-	-52
Cc1noc(C)c1NC(=O)Nc1cccc2c1O[C@@H](CN(C)S(=O)(=O)c1ccccc1)[C@@H](C)CN([C@@H](C)CO)C2=O	-	.	.	.	.
Cc1ccc(S(=O)(=O)n2c(=O)oc3ccccc32)cc1	-	80	-	-	-
COc1cc(SC)ccc1C(=O)NC1CCCCC1	54.1	-	-	-	-
CCCc1ccc(C(=O)NC(=O)c2ccccc2O)cc1	.	-	-	.	-
COc1ccc(C(=O)CN2CCN(c3ccc(F)cc3)CC2)cc1OC	.	-	.	-	-
CSCCC(=O)N1CCC(n2nccc2NC(=O)c2ccc3c(c2)OCO3)CC1	61	-	-	-	-
CN(C(=O)CSc1ncnc2ccccc12)C1CCCCC1	86	.	-	104	.
COc1ccc(C(=O)NCCn2cc(SCC(=O)NCC3CCCO3)c3ccccc32)cc1 (stereo unspecified)	.	-	-	-	-
O=C(Nc1ccc(Cl)cc1)c1cc(-c2cccs2)on1	-	-	-	-	-
COC(=O)c1ccc(C)c(NC(=O)CCNC(=O)c2ccc([N+](=O)[O-])cc2)c1	.	-	.	-	-
CCOC(=O)c1sc(=NC(=O)c2ccccc2Br)n(C)c1C	58	-	32	?	-
C=CCc1cccc(CNc2nc3ccccc3n2CCC)c1O	-	149	-	.	-
Cc1nc(SCC(=O)N2CCNC2=O)c2ccccc2n1	-	.	-	-	.
O/N=C/c1ccc2ccccc2n1	.	-	35.9	.	-
C(=N\Nc1nc2ccccc2[nH]1)/c1cccc2cccnc12	.	-	37	.	-
CCCC#Cc1cnc2c(c1)C(=O)N([C@H](C)CO)C[C@H](C)[C@@H](CN(C)C(=O)c1ccccc1)O2	-	.	.	.	.
COc1ccc(NC(=S)Nc2ncccc2C)c(OC)c1	47.7	-	-	-	-
Cc1nn(-c2nc3ccccc3[nH]2)c(=O)c2ccccc12	-	-	-	-	-81
COc1ccc2c(c1)CC/C(=C\C=C\c1ccccc1OC)C2=O	-	58	-	.	-
COc1cccc(NC(=O)c2ccc3nsnc3c2)c1	56.3	-	-	-	-
C[C@@H]1CN([C@H](C)CO)C(=O)c2cc(NC(=O)Nc3ccc(F)cc3)ccc2O[C@H]1CN(C)Cc1ccc(C(=O)O)cc1	-	.	.	.	.
SMILES	esBAF inh	HSF1 activator	Wnt bcat act	MITF TRPM1 HTS	HSF1 inh
Cc1cccc(NC(=O)/C(C#N)=C/c2cn(CC(=O)NCc3ccco3)c3ccccc23)c1C	-	61	-	-	-
CC(C)(C)c1ccc(C(=O)CC(Sc2ccc(Cl)cc2)C(=O)O)cc1 (stereo unspecified)	.	56	-	-	-
C[C@@H]1CN([C@@H](C)CO)C(=O)c2cccc(NC(=O)Nc3ccccc3)c2O[C@H]1CN(C)C(=O)Nc1ccc2c(c1)OCO2	61	.	.	.	.
CN1CCN(C(=O)C[C@@H]2CC[C@@H]3[C@H](COC[C@@H](O)CN3CC3CC3)O2)CC1	-	.	.	.	.
Nc1ccc(Oc2cc(N)cc(Oc3ccccc3)c2)cc1	-	-	?	87	-
C[C@@H]1CN([C@@H](C)CO)C(=O)c2cc(NC(=O)Nc3ccc(F)cc3)ccc2O[C@@H](C)CCCCO[C@@H]1CN(C)C(=O)c1ccccc1	-	.	.	.	.
c1ccc(-c2nn[nH]n2)nc1	.	-	-	.	-59
C[C@H](CO)N1C[C@H](C)[C@H](CN(C)S(=O)(=O)c2ccc(Cl)cc2)OCCCC[C@H](C)Oc2ccc(NS(=O)(=O)c3cn(C)cn3)cc2C1=O	-	.	.	.	.
CC1CCN(C(=O)c2ccc3c(Cl)c4c(nc3c2)CCCC4)CC1	.	302	-	-	-
